The text below walks through data of publication PMC11024108.

Among the targets are Histone H2B type 1-H (UniProt Q93079); Intersectin-1 (UniProt Q9Z0R4); Kinesin light chain 2 (UniProt O88448); Myosin light chain 6B (UniProt Q8CI43); Myosin-14 (UniProt Q6URW6); Myosin-9 (UniProt Q8VDD5); Neurofascin (UniProt Q810U3); Septin-11 (UniProt Q8C1B7); Septin-6 (UniProt Q9R1T4); Septin-8 (UniProt Q8CHH9); Septin-9 (UniProt Q80UG5); Peroxiredoxin-2 (UniProt Q61171); Peroxiredoxin-4 (UniProt Q13162); Prefoldin subunit 5 (UniProt Q99471); Putative protein FAM10A5 (UniProt Q8NFI4); Radixin (UniProt P35241).

What all share (assay): cross-link between two proteins; cross-linking mass spectrometry
Assay [1] addresses Hemoglobin subunit beta-1 (UniProt P02088).
Assay [2] concerns the target Hyaluronan and proteoglycan link protein 1 (UniProt Q9QUP5).
The target of assay [3] is Insulin-like growth factor 1 receptor (UniProt Q60751).
The target of assay [4] is Kinesin heavy chain isoform 5C (UniProt P28738).
Assay [5] concerns the target Lanosterol 14-alpha demethylase (UniProt Q16850).
Assay [6] has as its target Lysocardiolipin acyltransferase 1 (UniProt Q6UWP7).
Assay [7] has as its target Limbic system-associated membrane protein (UniProt Q8BLK3).
Assay [8] concerns the target Melanoma inhibitory activity protein 2 (UniProt Q91ZV0).
The target in assay [9] is Microtubule-associated protein 1A (UniProt Q9QYR6).
Assay [10] deals with Mitochondrial import inner membrane translocase subunit TIM16 (UniProt Q9Y3D7).
The target of assay [11] is Mitochondrial import inner membrane translocase subunit Tim9 (UniProt Q9Y5J7).
Sequence of Mitochondrial import inner membrane translocase subunit Tim9 (Q9Y5J7 whole entry): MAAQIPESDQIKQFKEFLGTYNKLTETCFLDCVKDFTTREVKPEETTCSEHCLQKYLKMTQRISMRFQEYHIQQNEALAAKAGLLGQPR
The target in assay [12] is Monocarboxylate transporter 1 (UniProt P53985).
Assay [13] concerns the target NADPH:adrenodoxin oxidoreductase, mitochondrial (UniProt P22570).
Assay [14] has as its target Neuronal pentraxin receptor (UniProt Q99J85).
Assay [15] deals with Neuronal-specific septin-3 (UniProt Q9Z1S5).
Sequence of Neuronal-specific septin-3 (Q9Z1S5 whole entry): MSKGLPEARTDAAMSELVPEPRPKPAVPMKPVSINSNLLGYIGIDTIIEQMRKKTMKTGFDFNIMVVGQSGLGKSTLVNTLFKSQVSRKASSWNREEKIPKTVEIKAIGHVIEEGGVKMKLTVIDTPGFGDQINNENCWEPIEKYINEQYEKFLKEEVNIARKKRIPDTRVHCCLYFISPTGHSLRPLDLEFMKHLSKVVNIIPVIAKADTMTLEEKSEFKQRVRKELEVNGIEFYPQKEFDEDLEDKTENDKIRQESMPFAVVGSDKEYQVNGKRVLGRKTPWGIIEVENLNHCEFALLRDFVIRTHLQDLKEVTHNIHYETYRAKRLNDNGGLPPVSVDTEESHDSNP
In assay [16] the target is Neutral alpha-glucosidase AB (UniProt Q14697).
For assay [17], the target named is Non-POU domain-containing octamer-binding protein (UniProt Q99K48).
Assay [18] has as its target Non-selective voltage-gated ion channel VDAC2 (UniProt P45880).
In assay [19] the target is Non-selective voltage-gated ion channel VDAC3 (UniProt Q9Y277).
In assay [20] the target is Nucleosome assembly protein 1-like 4 (UniProt Q78ZA7).
Assay [21] addresses Osteopetrosis-associated transmembrane protein 1 (UniProt Q86WC4).
Assay [22] addresses Peptidyl-prolyl cis-trans isomerase B (UniProt P23284).
Assay [23] has as its target Peroxisomal bifunctional enzyme (UniProt Q08426).
Assay [24] concerns the target Phosphoglycerate mutase 1 (UniProt Q9DBJ1).
Assay [25] has as its target Plasma membrane calcium-transporting ATPase 4 (UniProt Q6Q477).
The target in assay [26] is Polymerase delta-interacting protein 2 (UniProt Q9Y2S7).
In assay [27] the target is Potassium voltage-gated channel subfamily A member 2 (UniProt P63141).
Sequence of Potassium voltage-gated channel subfamily A member 2 (P63141 whole entry): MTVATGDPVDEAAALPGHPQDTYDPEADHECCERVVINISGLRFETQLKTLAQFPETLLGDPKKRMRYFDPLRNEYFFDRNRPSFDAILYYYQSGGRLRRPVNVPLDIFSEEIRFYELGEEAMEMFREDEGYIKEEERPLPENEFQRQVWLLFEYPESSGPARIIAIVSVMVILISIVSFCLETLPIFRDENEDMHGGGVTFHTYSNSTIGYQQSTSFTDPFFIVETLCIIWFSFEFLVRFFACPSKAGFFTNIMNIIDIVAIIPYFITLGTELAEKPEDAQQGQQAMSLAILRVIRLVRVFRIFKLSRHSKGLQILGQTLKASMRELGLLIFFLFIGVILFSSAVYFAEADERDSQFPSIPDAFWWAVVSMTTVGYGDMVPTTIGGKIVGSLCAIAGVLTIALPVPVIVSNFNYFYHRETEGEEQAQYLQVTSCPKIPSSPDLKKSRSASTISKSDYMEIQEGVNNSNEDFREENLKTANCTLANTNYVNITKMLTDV
For assay [28], the target named is Prostaglandin E synthase 2 (UniProt Q9H7Z7).
The target of assay [29] is Proteasome activator complex subunit 2 (UniProt P97372).
Assay [30] addresses Proteasome subunit alpha type-6 (UniProt P60900).
Assay [31] has as its target Proteasome subunit alpha type-6 (UniProt Q9QUM9).
The target in assay [32] is Proteasome subunit alpha type-7 (UniProt Q9Z2U0).
Assay [33] addresses Proteasome subunit beta type-4 (UniProt P99026).
Assay [34] addresses Proteasome subunit beta type-7 (UniProt P70195).
Assay [35] has as its target RCC1-like G exchanging factor-like protein (UniProt Q96I51).
In assay [36] the target is Ragulator complex protein LAMTOR3 (UniProt Q9UHA4).
Sequence of Ragulator complex protein LAMTOR3 (Q9UHA4 whole entry, one chain of several): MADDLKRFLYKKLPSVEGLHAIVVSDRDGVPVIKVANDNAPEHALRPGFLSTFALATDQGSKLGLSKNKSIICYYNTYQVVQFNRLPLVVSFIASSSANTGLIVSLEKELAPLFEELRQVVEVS
Assay [37] has as its target Ras-related protein Rab-3A (UniProt P63011).
Assay [38] has as its target Rho guanine nucleotide exchange factor 7 (UniProt Q9ES28).
In assay [39] the target is Ribosome-binding protein 1 (UniProt Q9P2E9).
Assay [40] addresses S-adenosylhomocysteine hydrolase-like protein 1 (UniProt Q80SW1).

Sequence of Membrane-associated progesterone receptor component 1, O00264 (O00264 whole entry): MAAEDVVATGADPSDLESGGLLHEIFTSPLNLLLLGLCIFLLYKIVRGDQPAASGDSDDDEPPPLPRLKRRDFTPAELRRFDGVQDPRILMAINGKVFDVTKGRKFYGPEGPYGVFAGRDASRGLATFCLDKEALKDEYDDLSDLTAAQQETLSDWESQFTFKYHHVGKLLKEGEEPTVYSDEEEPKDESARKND
Sequence of Proteasome subunit beta type-4 (P99026 whole entry): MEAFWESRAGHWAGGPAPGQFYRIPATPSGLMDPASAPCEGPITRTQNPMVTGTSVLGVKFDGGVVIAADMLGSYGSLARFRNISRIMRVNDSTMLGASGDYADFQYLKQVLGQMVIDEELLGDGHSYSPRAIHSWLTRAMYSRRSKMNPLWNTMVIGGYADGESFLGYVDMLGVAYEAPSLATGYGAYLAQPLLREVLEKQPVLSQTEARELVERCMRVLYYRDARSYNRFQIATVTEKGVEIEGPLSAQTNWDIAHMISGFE
Sequence of Septin-8 (Q8CHH9 whole entry): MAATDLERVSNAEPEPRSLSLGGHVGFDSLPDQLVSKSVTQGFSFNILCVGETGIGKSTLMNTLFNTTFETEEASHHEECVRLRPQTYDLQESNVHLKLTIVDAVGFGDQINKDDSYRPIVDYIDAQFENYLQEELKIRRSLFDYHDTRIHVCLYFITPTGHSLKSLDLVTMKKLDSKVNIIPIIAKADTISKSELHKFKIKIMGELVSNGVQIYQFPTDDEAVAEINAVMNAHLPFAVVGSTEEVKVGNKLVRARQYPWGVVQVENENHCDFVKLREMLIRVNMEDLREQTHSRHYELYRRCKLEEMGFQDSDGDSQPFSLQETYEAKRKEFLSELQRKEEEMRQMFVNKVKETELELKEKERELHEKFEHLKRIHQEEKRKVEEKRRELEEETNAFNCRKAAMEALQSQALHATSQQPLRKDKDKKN
Sequence of Intersectin-1 (Q9Z0R4 whole entry): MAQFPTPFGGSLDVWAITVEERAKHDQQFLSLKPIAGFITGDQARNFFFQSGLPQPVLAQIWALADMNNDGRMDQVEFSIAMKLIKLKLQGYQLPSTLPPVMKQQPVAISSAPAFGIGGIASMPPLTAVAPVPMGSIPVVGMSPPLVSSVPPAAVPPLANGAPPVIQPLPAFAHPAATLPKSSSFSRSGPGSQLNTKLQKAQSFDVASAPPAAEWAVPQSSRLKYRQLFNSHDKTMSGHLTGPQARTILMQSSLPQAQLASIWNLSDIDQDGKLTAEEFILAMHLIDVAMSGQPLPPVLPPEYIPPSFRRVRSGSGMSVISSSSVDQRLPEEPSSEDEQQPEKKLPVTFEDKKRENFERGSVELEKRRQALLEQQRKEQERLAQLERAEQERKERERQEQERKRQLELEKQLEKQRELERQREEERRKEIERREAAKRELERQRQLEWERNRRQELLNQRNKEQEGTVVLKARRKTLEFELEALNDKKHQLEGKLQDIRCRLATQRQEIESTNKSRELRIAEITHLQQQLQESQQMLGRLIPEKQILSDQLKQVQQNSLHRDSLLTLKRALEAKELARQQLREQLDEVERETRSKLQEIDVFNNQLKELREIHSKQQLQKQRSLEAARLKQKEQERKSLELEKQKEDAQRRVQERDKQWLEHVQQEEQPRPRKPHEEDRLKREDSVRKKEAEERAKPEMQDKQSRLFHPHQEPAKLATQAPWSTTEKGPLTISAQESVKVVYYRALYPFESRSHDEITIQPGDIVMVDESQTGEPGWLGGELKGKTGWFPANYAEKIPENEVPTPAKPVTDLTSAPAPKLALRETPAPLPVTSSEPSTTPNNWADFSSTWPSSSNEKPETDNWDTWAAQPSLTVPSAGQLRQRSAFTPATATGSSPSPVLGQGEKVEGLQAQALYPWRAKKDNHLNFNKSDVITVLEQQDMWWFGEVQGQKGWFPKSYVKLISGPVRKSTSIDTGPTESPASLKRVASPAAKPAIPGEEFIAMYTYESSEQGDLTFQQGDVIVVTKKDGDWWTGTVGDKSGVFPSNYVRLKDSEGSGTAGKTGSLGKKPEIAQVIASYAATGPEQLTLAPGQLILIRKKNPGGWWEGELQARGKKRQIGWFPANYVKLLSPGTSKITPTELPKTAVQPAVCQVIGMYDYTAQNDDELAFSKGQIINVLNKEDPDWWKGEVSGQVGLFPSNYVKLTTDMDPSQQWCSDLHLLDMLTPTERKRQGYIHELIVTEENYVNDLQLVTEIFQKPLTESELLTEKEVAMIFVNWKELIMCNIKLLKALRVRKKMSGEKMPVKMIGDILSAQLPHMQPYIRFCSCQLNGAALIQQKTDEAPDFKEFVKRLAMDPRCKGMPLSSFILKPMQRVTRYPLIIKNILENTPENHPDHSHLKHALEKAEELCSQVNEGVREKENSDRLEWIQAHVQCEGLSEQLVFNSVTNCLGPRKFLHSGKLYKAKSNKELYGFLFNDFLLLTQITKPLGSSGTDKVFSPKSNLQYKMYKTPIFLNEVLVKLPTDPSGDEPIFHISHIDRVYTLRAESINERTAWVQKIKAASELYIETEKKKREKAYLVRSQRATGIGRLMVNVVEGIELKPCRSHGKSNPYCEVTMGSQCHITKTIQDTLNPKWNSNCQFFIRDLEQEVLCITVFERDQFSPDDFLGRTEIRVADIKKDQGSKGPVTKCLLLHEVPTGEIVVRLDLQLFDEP
Sequence of Peroxiredoxin-2 (Q61171 whole entry): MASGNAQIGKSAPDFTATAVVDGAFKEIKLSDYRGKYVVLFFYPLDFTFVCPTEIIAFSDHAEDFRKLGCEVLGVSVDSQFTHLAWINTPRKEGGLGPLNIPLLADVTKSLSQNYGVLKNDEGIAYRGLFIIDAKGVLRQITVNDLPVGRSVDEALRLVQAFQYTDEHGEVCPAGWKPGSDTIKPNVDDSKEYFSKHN
Sequence of Neuronal pentraxin receptor (Q99J85 whole entry): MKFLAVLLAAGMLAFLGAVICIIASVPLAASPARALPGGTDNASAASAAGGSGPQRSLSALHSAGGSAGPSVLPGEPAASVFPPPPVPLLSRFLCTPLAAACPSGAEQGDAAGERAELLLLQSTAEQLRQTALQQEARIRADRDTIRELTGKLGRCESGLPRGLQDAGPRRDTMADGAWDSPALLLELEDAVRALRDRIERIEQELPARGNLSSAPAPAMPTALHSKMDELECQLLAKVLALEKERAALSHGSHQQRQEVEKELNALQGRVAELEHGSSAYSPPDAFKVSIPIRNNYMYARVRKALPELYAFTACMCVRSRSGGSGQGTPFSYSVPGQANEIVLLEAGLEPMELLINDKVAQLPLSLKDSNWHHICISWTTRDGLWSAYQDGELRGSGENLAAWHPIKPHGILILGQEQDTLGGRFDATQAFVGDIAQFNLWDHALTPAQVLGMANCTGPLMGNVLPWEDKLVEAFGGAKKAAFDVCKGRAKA
Sequence of Hemoglobin subunit beta-1 (P02088 whole entry): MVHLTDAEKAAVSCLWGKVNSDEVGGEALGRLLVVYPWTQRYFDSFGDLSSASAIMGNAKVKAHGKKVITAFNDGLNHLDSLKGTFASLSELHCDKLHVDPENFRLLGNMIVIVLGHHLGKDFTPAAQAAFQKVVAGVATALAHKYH
Sequence of Septin-6 (Q9R1T4 whole entry): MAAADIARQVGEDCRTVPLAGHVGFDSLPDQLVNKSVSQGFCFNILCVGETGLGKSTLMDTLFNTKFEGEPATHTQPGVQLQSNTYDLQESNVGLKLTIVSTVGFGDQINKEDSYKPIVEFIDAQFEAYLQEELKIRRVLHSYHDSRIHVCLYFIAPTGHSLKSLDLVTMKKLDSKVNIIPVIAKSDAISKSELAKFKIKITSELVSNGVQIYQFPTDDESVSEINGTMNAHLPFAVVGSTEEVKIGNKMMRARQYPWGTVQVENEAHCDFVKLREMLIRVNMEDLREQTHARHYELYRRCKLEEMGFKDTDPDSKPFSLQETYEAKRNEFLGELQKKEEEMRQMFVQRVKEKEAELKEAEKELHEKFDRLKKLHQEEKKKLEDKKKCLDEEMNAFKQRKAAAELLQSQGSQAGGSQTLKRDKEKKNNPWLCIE

Take Hemoglobin subunit alpha, P01942: the “listed as a hit” value in assay [1] is “yes”.
On to Programmed cell death protein 4, Q53EL6, for which the “listed as a hit” value in the assay with Histone H2B type 1-H is “yes”.
Consider Neurocan core protein, P55066, for which the “listed as a hit” value in assay [2] is on record as “yes”.
With Insulin receptor, P15208, the “listed as a hit” value in assay [3] was “yes”.
Regarding “Epidermal growth factor receptor substrate 15-like 1, Q60902”, in the assay with Intersectin-1, the “listed as a hit” value is given as “yes”.
For the substance Kinesin light chain 1, O88447, the “listed as a hit” value (in [4]; in the assay with Kinesin light chain 2) was “yes” each time.
“Membrane-associated progesterone receptor component 1, O00264”: the “listed as a hit” value in assay [5] and in [6] was “yes” each time.
Regarding Rho-associated protein kinase 2, P70336, in assay [7], the “listed as a hit” value is reported as “yes”.
Consider “Transport and Golgi organization protein 1 homolog, Q8BI84”, for which the “listed as a hit” value in assay [8] was “yes”.
As for “Microtubule-associated protein 1B, P14873”, in [9], the “listed as a hit” value was “yes”.
Consider “Mitochondrial import inner membrane translocase subunit TIM14, Q96DA6”, for which, in [10], the “listed as a hit” value was “yes”.
Take “Mitochondrial import inner membrane translocase subunit Tim22, Q9Y584”: in [11], the “listed as a hit” value is reported as “yes”.
For the substance Basigin, P35613, in [12], the “listed as a hit” value is reported as “yes”.
As for Myosin-10, Q61879, the “listed as a hit” value with Myosin light chain 6B, in the assay with Myosin-14 and with Myosin-9 was “yes” each time.
In the case of “Dihydrolipoyl dehydrogenase, mitochondrial, P09622”, the “listed as a hit” value in assay [13] is reported as “yes”.
For the substance Contactin-associated protein 1, O54991, the “listed as a hit” value in the assay with Neurofascin is “yes”.
On to Neuronal pentraxin-1, Q62443, for which the “listed as a hit” value in [14] is on record as “yes”.
For the substance Septin-7, O55131, the “listed as a hit” value (in [15]; in the assay with Septin-11; in the assay with Septin-6; with Septin-8; with Septin-9) was “yes” in each case.
For Calreticulin, P27797, the “listed as a hit” value in [16] is listed as “yes”.
“Splicing factor, proline- and glutamine-rich, Q8VIJ6”: in assay [17], the “listed as a hit” value was “yes”.
As for Hexokinase-1, P19367, in assay [18], the “listed as a hit” value was “yes”.
For the substance “Non-selective voltage-gated ion channel VDAC2, P45880”, the “listed as a hit” value in assay [19] is given as “yes”.
Turning to “Nucleosome assembly protein 1-like 1, P28656”, the “listed as a hit” value in assay [20] was “yes”.
Take “H(+)/Cl(-) exchange transporter 7, P51798”: the “listed as a hit” value in assay [21] was “yes”.
As for Protein disulfide-isomerase A4, P13667, in assay [22], the “listed as a hit” value was “yes”.
For Peroxiredoxin-1, P35700, in the assay with Peroxiredoxin-2, the “listed as a hit” value is “yes”.
With Peroxiredoxin-1, Q06830, in the assay with Peroxiredoxin-4, the “listed as a hit” value is “yes”.
For Catalase, P04040, the “listed as a hit” value in [23] was “yes”.
As for Phosphoglycerate mutase 2, O70250, in assay [24], the “listed as a hit” value was “yes”.
Take “Plasma membrane calcium-transporting ATPase 1, G5E829”: the “listed as a hit” value in assay [25] is recorded as “yes”.
Take “ATP-dependent clpX-like chaperone, mitochondrial, O76031”: the “listed as a hit” value in assay [26] was “yes”.
Regarding “Voltage-gated potassium channel subunit beta-2, P62482”, the “listed as a hit” value in assay [27] was “yes”.
For the substance Prefoldin subunit 1, O60925, in the assay with Prefoldin subunit 5, the “listed as a hit” value is “yes”.
For the substance “Glycerol-3-phosphate dehydrogenase, mitochondrial, P43304”, in assay [28], the “listed as a hit” value is recorded as “yes”.
Take “Proteasome activator complex subunit 1, P97371”: the “listed as a hit” value in [29] is “yes”.
On to Proteasome subunit alpha type-2, P25787, for which the “listed as a hit” value in assay [30] was “yes”.
For Proteasome subunit alpha type-2, P49722, the “listed as a hit” value in assay [31] is on record as “yes”.
In the case of Proteasome subunit alpha type-4, Q9R1P0, the “listed as a hit” value in [32] was “yes”.
With Proteasome subunit beta type-7, P70195, the “listed as a hit” value in assay [33] was “yes”.
Consider Proteasome subunit beta type-1, O09061, for which the “listed as a hit” value in assay [34] is on record as “yes”.
Take Hsc70-interacting protein, P50502: the “listed as a hit” value with Putative protein FAM10A5 was “yes”.
With “Nucleoside diphosphate kinase 6, mitochondrial, O75414”, the “listed as a hit” value in assay [35] is “yes”.
Turning to Moesin, P26038, the “listed as a hit” value in the assay with Radixin is reported as “yes”.
Turning to “ADP-ribosylation factor-like protein 8B, Q9NVJ2”, the “listed as a hit” value in [36] is on record as “yes”.
Regarding Ras-related protein Rab-3C, P62823, in assay [37], the “listed as a hit” value is listed as “yes”.
As for “ARF GTPase-activating protein GIT1, Q68FF6”, the “listed as a hit” value in assay [38] is “yes”.
“Dual E2 ubiquitin-conjugating enzyme/E3 ubiquitin-protein ligase BIRC6, Q9NR09”: the “listed as a hit” value in assay [39] is “yes”.
Take “S-adenosylhomocysteine hydrolase-like protein 2, Q68FL4”: the “listed as a hit” value in [40] was “yes”.
